DAX1 inh-1: DAX1 (NR0B1) inhibitors on StAR promoter, primary screen, cell-based, luminescence, SF-1 (NR5A1), full-length DAX-1; HEK293T StAR-luciferase reporter, SF-1/DAX-1 repression relief; inhibition, % at 6.8 µM; actives 1.1% (n = 370,000); AID 652010, 2013;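 active = inhibition above the mean over all tested compounds plus 3 SD, cut at about 3.6% in these data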;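 note: 0% = DAX-1 cells with DMSO and 100% = cells lacking DAX-1 with DMSO; higher inhibition means more luminescence from relief of DAX-1 repression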
hgDAF-12 ag: H. glycines DAF-12 receptor agonists, primary screen, cell-based, luminescence, HEK293, GAL4 fusion, UAS-luciferase | HEK293 GAL4-hgDAF12 UAS-luciferase reporter, agonist luminescence; normalized to butyrate control | Nuclear hormone receptor DAF-12 (Heterodera glycines), GAL4 fusion | AID 687014, 2013 | actives 1.8% (n = 370,000) | activation, % at 6.8 µM;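 active = activation above a cutoff set at the mean of all screened compounds plus 3 SD, cut at about 10% in these data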;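 note: 0% = DMSO wells and 100% = sodium butyrate wells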
GAA850 FXN act: FXN promoter activators, primary screen, cell-based, luciferase luminescence, HEK293 lucGAA850 | HEK293 lucGAA850 FXN promoter luciferase reporter, 24 h; percent of 10 µM SAHA response | activation, % at 6 µM | actives 0.56% (n = 360,000);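 active = activation above the average of all compounds screened plus 3 SD, cutoff fixed separately per campaign, cut at about 7.5% in these data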;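 note: 0% = DMSO wells and 100% = 10 µM SAHA wells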
DAX1 inh-2: DAX1 (NR0B1) inhibitors, primary screen, cell-based, HEK293, Gal4-DAX1, luciferase luminescence | HEK293 Gal4-DAX1 luciferase reporter | actives 0.99% (n = 340,000) | Nuclear receptor subfamily 0 group B member 1 (Homo sapiens), P51843 | inhibition, % at 6.75 µM;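 active = inhibition above the mean over all tested compounds plus 3 SD, cut at about 4.2% in these data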;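 note: 0% = DAX1-transfected cells with DMSO and 100% = empty-vector control cells with DMSO; inhibition shows as a rise in luminescence from relieved DAX1 repression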
Target sequence (P51843 207-470 limits assumed): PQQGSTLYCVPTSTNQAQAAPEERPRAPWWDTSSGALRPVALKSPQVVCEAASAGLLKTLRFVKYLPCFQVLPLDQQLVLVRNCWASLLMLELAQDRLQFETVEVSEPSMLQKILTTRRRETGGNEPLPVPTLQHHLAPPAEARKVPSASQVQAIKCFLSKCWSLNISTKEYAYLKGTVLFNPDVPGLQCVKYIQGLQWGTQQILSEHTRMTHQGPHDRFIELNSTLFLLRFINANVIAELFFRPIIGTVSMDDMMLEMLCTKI
hcDAF12 agonist: H. contortus DAF-12 nuclear receptor activators, primary screen, cell-based, luminescence, HEK293, lit1-tk-luc reporter; HEK293 hcDAF-12 lit1-tk-luc reporter; 0% DMSO, 100% Δ7-dafachronic acid; actives 1.4% (n = 370,000); activation, % at 6.8 µM; AID 652067, 2013;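 active = activation above the mean of all tested compounds plus 3 SD, cut at about 5.5% in these data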;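 note: 100% = response to 3 µM Δ7-dafachronic acid high control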
ssDAF-12 act: S. stercoralis DAF-12 nuclear receptor activators, primary screen, cell-based, luminescence, HEK293, GRIP1 co-expression, lit1-tk-luc. Nuclear hormone receptor DAF-12 (Strongyloides stercoralis). activation, % at 6.8 µM. actives 1% (n = 370,000). HEK293 ssDAF-12/GRIP1 lit1-tk-luc reporter; % of 3 µM dafachronic acid response;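 active = activation above the mean over all tested compounds plus 3 SD, cut at about 0.9% in these data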;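 note: 0% = DMSO-only wells and 100% = 3 µM delta7-dafachronic acid wells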
DAX1 conf: DAX1 (NR0B1) inhibitors relieving SF-1 repression, confirmation, cell-based, luminescence, HEK293T, full-length DAX-1, SF-1 activated StAR promoter; actives 87% (n = 2,400); HEK293T StAR-promoter luciferase reporter, SF-1/DAX-1 repression; AID 652134, 2013; shares compounds with DAX1 inh-1; inhibition, % at 6.8 µM;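 active = inhibition above the average of every tested compound plus 3 SD, cut at about 3.8% in these data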;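 note: 0% = DAX-1 cells with DMSO and 100% = no DAX-1 control cells with DMSO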
SF1 AF2mut Luc: StAR reporter signal changes without DAX1, counter-screen for DAX1 inhibitor project, cell-based, luminescence, AF-2 mutant SF-1, transactivation; shares compounds with DAX1 inh-1; HEK293 StAR-luciferase, SF-1 AF2 mutant; inhibition, % at 6.8 µM; actives 78% (n = 2,400);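 active = inhibition above the mean of all tested compounds plus 3 SD, cut at about 3% in these data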;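 note: 0% = DAX-1 transfected cells with DMSO and 100% = cells without DAX-1 with DMSO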
LXR ag: LXR agonists, Gal4 luciferase reporter, confirmation, counter-screen for hcDAF-12 agonist project, cell-based, luminescence, HEK293, H. contortus campaign. AID 743027, 2013. HEK293 Gal4-LXR tk-luc reporter, 24 h; normalized: DMSO 0%, positive control 100%. shares compounds with hcDAF12 agonist. 3,400 tested, under 10 active. activation, % at 6.8 µM;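 active = mean percent activation of the reporter above a cutoff set as the average over tested compounds plus their standard deviation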
Target sequence (P55055 whole entry, looked up, the tested form may be a part): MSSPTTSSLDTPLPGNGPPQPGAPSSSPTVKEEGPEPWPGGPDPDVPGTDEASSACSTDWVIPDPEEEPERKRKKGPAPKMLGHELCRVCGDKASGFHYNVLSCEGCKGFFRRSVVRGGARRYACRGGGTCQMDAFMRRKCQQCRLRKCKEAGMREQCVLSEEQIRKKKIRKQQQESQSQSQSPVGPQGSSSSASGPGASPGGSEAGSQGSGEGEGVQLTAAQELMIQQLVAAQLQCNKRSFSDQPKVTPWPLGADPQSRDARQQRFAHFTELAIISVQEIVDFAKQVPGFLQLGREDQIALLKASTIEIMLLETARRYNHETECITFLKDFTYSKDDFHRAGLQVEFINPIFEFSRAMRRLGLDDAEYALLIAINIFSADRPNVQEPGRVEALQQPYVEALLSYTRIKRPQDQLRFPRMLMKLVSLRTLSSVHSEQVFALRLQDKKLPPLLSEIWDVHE
hcDAF12 conf: H. contortus DAF-12 receptor agonists, confirmation, cell-based, luminescence, HEK293, lit1-tk-luc, triplicate; shares compounds with hcDAF12 agonist; HEK293 hcDAF-12 lit1-tk-luc reporter; % of Δ7-dafachronic acid response; activation, % at 6.8 µM; actives 61% (n = 3,400); AID 743032, 2013;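 active = mean activation across triplicate tests above the threshold derived from the earlier primary screen, cut at about 5.5% in these data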;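 note: 0% = DMSO only wells and 100% = 3 µM Δ7-dafachronic acid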
hgDAF12 conf: H. glycines DAF-12 receptor agonists, confirmation, cell-based, luminescence, HEK293, GAL4-LBD fusion. shares compounds with hgDAF-12 ag. activation, % at 6.8 µM. actives 80% (n = 3,300). HEK293 GAL4-hgDAF12 luciferase reporter, agonist mode; percent of butyrate response;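 active = mean activation over triplicate wells above the hit cutoff derived from the earlier primary screen, cut at about 11% in these data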;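 note: 0% = DMSO low control and 100% = 2 mM sodium butyrate high control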
LXRb DAF12 ctr: LXR agonists, Gal4 luciferase reporter, confirmation, counter-screen for hgDAF-12 agonist project, cell-based, luminescence, HEK293, H. glycines campaign | shares compounds with hgDAF-12 ag | 24 h | activation, % at 6.8 µM | 3,300 tested, under 10 active;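 active = mean activation of the triplicate above a set limit carried over from the primary screen, none filed active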
* marks the source's active call; other numbers are inactive results. Sampled rows, rich in hits. Any-hit rate of the full collection: about 4.5%.

Screening Cn1c(N=NC(=O)c2ccccc2)c(O)c2ccccc21 returned DAX1 inh-1 5.8*, hgDAF-12 ag 20.6*, GAA850 FXN act -0.1, DAX1 inh-2 -1.9, hcDAF12 agonist 13.3*, ssDAF-12 act 2.1*, DAX1 conf 15.0*, SF1 AF2mut Luc 5.7*, LXR ag 1.0, hcDAF12 conf 5.9*, hgDAF12 conf 16.3* and LXRb DAF12 ctr 0.9.
`Clc1ccc(CSc2nc3ccncc3[nH]2)cc1` gave DAX1 inh-1 8.4*, hgDAF-12 ag 18.6*, GAA850 FXN act 2.4, DAX1 inh-2 -2.8, hcDAF12 agonist 5.9*, ssDAF-12 act 0.7, DAX1 conf 12.0*, SF1 AF2mut Luc 5.9*, hgDAF12 conf 19.4* and LXRb DAF12 ctr 0.9.
Screening COc1ccc([N+](=O)[O-])cc1N(CC(O)CN(C)C)S(=O)(=O)c1ccccc1 (stereo not given) returned DAX1 inh-1 -0.1, hgDAF-12 ag -1.4, GAA850 FXN act -0.5, DAX1 inh-2 2.0, hcDAF12 agonist 0.9 and ssDAF-12 act -0.7.
Cc1ccc2nc(-c3ccc(NC(=O)CN4C(=O)c5ccccc5C4=O)cc3)sc2c1 was read as DAX1 inh-1 5.4*, hgDAF-12 ag 19.3*, GAA850 FXN act 3.7, DAX1 inh-2 2.2, hcDAF12 agonist 14.2*, ssDAF-12 act 2.2*, DAX1 conf 14.6*, SF1 AF2mut Luc 7.4*, LXR ag 0.9, hcDAF12 conf 8.3*, hgDAF12 conf 16.3* and LXRb DAF12 ctr 0.8.
Screening O=C(NC1CCCCN(Cc2cccc(Cl)c2)C1=O)c1cccs1 (stereo not given) returned DAX1 inh-1 0.0, hgDAF-12 ag -2.9, hcDAF12 agonist 0.1 and ssDAF-12 act -1.5.
`Cc1ccc2nc(-c3ccc(NC(=O)COC(=O)c4ccc(=O)[nH]c4)cc3)sc2c1` gave DAX1 inh-1 8.4*, hgDAF-12 ag 21.8*, GAA850 FXN act 2.1, DAX1 inh-2 0.9, hcDAF12 agonist 11.3*, ssDAF-12 act 1.2*, DAX1 conf 14.4*, SF1 AF2mut Luc 8.5*, LXR ag 1.7, hcDAF12 conf 10.9*, hgDAF12 conf 22.8* and LXRb DAF12 ctr 1.4.
`CC(=O)c1c(C)[nH]c(C(=O)Nc2ccc(F)c(F)c2F)c1C` gave DAX1 inh-1 0.0, hgDAF-12 ag 1.0, GAA850 FXN act -0.3, DAX1 inh-2 -0.9, hcDAF12 agonist -0.9 and ssDAF-12 act -0.6.
For O=C(OC12CCCN(C1)/C(=C/c1cccnc1)C2)c1ccco1 (stereo not given) the results were DAX1 inh-1 -0.8, hgDAF-12 ag -4.0, hcDAF12 agonist -1.5 and ssDAF-12 act -0.7.
Screening Cc1ccc2nc(-c3ccc(NC(=O)CNC4CC4)cc3)sc2c1 returned DAX1 inh-1 5.7*, hgDAF-12 ag 21.4*, GAA850 FXN act 3.5, DAX1 inh-2 3.7, hcDAF12 agonist 4.8, ssDAF-12 act 2.4*, DAX1 conf 14.2*, SF1 AF2mut Luc 7.0*, hgDAF12 conf 15.4* and LXRb DAF12 ctr 0.8.
Cc1ccc2nc(-c3ccc(F)cc3)c(Cc3ccccn3)n2c1 was read as DAX1 inh-1 9.3*, hgDAF-12 ag 14.4*, hcDAF12 agonist 8.6*, ssDAF-12 act 0.4, DAX1 conf 8.1*, SF1 AF2mut Luc 6.7*, LXR ag 0.5, hcDAF12 conf 1.2, hgDAF12 conf 11.2* and LXRb DAF12 ctr 0.8.
`Cc1ccc2nc(-c3ccccc3)c(Cc3ccccn3)n2c1` gave DAX1 inh-1 5.1*, hgDAF-12 ag 13.4*, hcDAF12 agonist 7.4*, ssDAF-12 act 1.4*, DAX1 conf 7.4*, SF1 AF2mut Luc 6.2*, LXR ag 0.6, hcDAF12 conf 8.3*, hgDAF12 conf 16.4* and LXRb DAF12 ctr 0.4.
For Clc1nc(NCCN2CCOCC2)nc(NCc2ccccc2)n1 the results were DAX1 inh-1 -0.5, hgDAF-12 ag -0.8, GAA850 FXN act 2.3, DAX1 inh-2 0.2, hcDAF12 agonist -1.1 and ssDAF-12 act -1.4.
Screening CC1C=CC=CCCC=CC=CC=CC=CC(OC2O[C@H](C)[C@@H](O)[C@H](N)[C@@H]2O)CC(O)C(C(=O)O)C(O)CC(=O)CC(O)C(O)CCC(O)CC(O)CC(O)CC(=O)OC(C)C(C)C1O (stereo not given in full) returned DAX1 inh-1 -0.6, hgDAF-12 ag 0.7, hcDAF12 agonist -1.2 and ssDAF-12 act -1.2.

Screens: PubChem BioAssay, The Scripps Research Institute Molecular Screening Center
